Where “and” joins values, the source holds several entries; their conditions need not be identical. Equal values may be shown once. Where a structure was tested more than once in an assay, its records may differ in their call. Calls of active or inactive are those of the source. The calls were made as follows: active = hit-call score of the fitted dose curve at least 0.9, where 1 is the maximum; inactive = score below 0.9.

In experiment [1] the target is Transcription factor E2F1 (Homo sapiens) (UniProt Q01094). Put plainly: ATG_E2F_CIS: Attagene CIS-FACTORIAL HepG2 Assay for human E2F Transcription Factor 1 (AID 2282935). The note with it: HepG2 Attagene cis-reporter, E2F reporter RNA transcripts; actives raise or lower the signal. Summed up: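 HepG2 cells transiently transfected with multiplexed cis-element reporter units, dosed for 24 h. Reporter mRNA measured by RT-PCR, 6-FAM primer-extension labeling, HpaI digestion and capillary electrophoresis; bidirectional fit versus DMSO baseline.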

Experiment [2] can be described thus: ATG_E_Box_CIS: Attagene CIS-FACTORIAL HepG2 Assay for human Enhancer Box (E-box) (AID 2282936). The note with it: HepG2 E-box cis-reporter transcription, actives raise or lower the signal. Summed up:
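HepG2 cells transiently transfected with multiplexed cis-element reporter units sensing endogenous transcription factor activity; 24 h compound exposure. Reporter mRNA measured by RT-PCR, 6-FAM primer extension, HpaI digestion and capillary electrophoresis; bidirectional fit versus DMSO.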

A short description of experiment [3]: ATG_M_61_CIS: Attagene CIS-FACTORIAL HepG2 Assay for M61 Transcription Factor (Internal Marker) (AID 2282937). The note with it: HepG2 Attagene CIS-FACTORIAL M61 internal marker reporter; actives raise or lower the signal. Summed up:
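Cells were transfected with reporter units under cis-regulatory promoters, treated with chemicals for 24 h, then lysed for RNA. Reporter transcripts were quantified by RT-PCR and capillary electrophoresis, and activity was fitted bidirectionally against DMSO.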

The nature of experiment [4]: ATG_EGR_CIS: Attagene CIS-FACTORIAL HepG2 Assay for human Early Growth Response 1 (EGR1) (AID 2282938). As to conditions: HepG2 Attagene CIS-FACTORIAL EGR reporter mRNA; actives raise or lower the signal. In outline:
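Endogenous TF activity in HepG2 liver cells was gauged through cis-promoter reporter constructs transiently transfected. After 24 h dosing, reporter mRNA was quantified by RT-PCR and capillary electrophoresis, and curves fitted in both directions versus DMSO.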

The nature of experiment [5]: ATG_M_19_CIS: Attagene CIS-FACTORIAL HepG2 Assay for M19 Transcription Factor (Internal Marker) (AID 2282939). As to conditions: HepG2 Attagene CIS-FACTORIAL M19 internal marker reporter; actives raise or lower the signal. Summed up: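 Signals come from fluorescence of labelled reporter-specific PCR fragments resolved by capillary electrophoresis, following 24 h treatment of HepG2 cells transfected with cis-promoter reporter units; activity was fitted in both directions relative to DMSO.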

Experiment [6] can be described thus: ATG_ERE_CIS: Attagene CIS-FACTORIAL HepG2 Assay for Estrogen Response Element (ERE) (AID 2282940). As to conditions: HepG2 ERE cis-reporter, Attagene RNA transcript; actives raise or lower the signal. In outline:
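Fluorescence of capillary-separated, FAM-labelled reporter cDNA fragments indicates reporter mRNA levels in HepG2 cells exposed to chemicals for 24 h. Transient transfection with cis-regulated units; data fitted in both directions against DMSO.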

Experiment [7] is described as follows: ATG_Ets_CIS: Attagene CIS-FACTORIAL HepG2 Assay for human Erythroblast Transformation Specific (ETS) (AID 2282941). As to conditions: HepG2 ETS cis-reporter transcription, actives raise or lower the signal. Summed up: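 Steps: transfect HepG2 with multiple reporter units; treat compound 24 h; isolate RNA, DNase-treat, reverse-transcribe; PCR-amplify, label with 6-FAM, digest with HpaI; separate by capillary electrophoresis. Activity fitted both directions versus DMSO.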

In experiment [8] the target is Hepatocyte nuclear factor 3-beta (Homo sapiens) (UniProt Q9Y261). Kind of experiment: ATG_FoxA2_CIS: Attagene CIS-FACTORIAL HepG2 Assay for human Forkhead box A2 (FOXA2) (AID 2282942). As to conditions: HepG2 cis-reporter transcription factor activity, 24 h; actives raise or lower the signal. In outline:
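Endogenous transcription factor activity was read in HepG2 cells carrying transiently transfected cis-promoter reporter units. After 24 h dosing, reporter mRNA was quantified by RT-PCR and capillary electrophoresis, and values fitted bidirectionally versus DMSO.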

A short description of experiment [9]: ATG_FoxO_CIS: Attagene CIS-FACTORIAL HepG2 Assay for human Forkhead box O (FoxO) (AID 2282943). The note with it: HepG2 Attagene cis-reporter, FoxO element, mRNA; actives raise or lower the signal. Summed up: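 24 h chemical exposure, HepG2 with transient cis-MRTU transfection. RNA extraction, oligo(dT) RT, reporter-specific PCR, primer-extension labelling, HpaI digestion, CE fragment analysis; bidirectional fit, DMSO baseline.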

Experiment [10] in a line: ATG_GATA_CIS: Attagene CIS-FACTORIAL HepG2 Assay for human GATA Binding Protein (AID 2282944). The note with it: HepG2 GATA cis-element reporter, Attagene multiplex mRNA; actives raise or lower the signal. Summed up:
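After transfecting HepG2 cells with multiple cis-regulated reporter units, chemicals are dosed for 24 h; isolated RNA undergoes RT-PCR and fluorescent labeling before capillary electrophoresis, with activity expressed against DMSO.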

Transcription factor E2F1 (Homo sapiens), sequence (Q01094 whole entry, looked up): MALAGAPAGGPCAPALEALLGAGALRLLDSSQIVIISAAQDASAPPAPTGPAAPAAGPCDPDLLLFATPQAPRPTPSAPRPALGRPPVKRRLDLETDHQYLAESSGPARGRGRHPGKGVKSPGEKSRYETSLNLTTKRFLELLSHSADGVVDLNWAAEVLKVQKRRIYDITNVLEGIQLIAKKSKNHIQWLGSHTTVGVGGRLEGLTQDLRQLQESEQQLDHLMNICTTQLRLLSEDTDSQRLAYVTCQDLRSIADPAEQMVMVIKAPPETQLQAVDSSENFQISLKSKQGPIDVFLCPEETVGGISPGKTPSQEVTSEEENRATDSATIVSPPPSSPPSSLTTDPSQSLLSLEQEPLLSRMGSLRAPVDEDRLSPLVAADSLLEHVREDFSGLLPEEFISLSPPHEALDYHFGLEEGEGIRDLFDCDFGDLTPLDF
Hepatocyte nuclear factor 3-beta (Homo sapiens), sequence (Q9Y261 whole entry, looked up): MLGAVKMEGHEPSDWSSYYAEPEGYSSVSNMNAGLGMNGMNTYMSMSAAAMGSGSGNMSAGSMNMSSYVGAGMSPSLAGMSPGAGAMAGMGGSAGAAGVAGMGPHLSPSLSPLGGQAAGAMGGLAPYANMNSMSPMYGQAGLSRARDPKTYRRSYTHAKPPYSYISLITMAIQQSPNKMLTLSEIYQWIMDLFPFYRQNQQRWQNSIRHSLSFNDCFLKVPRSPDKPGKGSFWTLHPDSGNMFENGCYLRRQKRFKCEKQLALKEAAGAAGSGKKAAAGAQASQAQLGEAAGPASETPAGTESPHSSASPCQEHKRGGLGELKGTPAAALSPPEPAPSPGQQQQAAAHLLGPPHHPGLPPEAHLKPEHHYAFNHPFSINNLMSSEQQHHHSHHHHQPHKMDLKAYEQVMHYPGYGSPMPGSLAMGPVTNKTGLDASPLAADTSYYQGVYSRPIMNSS

By AC50 is commonly meant the midpoint of the concentration-response curve, whichever way the signal moves. Regarding `COC(=O)c1ccccc1CS(=O)(=O)NC(=O)Nc1nc(OC)cc(OC)n1`, the outcome in experiment [1], in experiment [2], in [3], in experiment [4], in experiment [5] and in experiment [6] was inactive. In addition, the call in experiment [7], in [8], in experiment [9] and in [10] was inactive. For the same compound, in experiment [2], the AC50 is 125 µM (active).
In the case of `CC(C)N(C(=O)COc1nnc(C(F)(F)F)s1)c1ccc(F)cc1`, the outcome in [1], in experiment [2], in experiment [3], in [4], in experiment [5] and in [6] was inactive. The compound was called inactive in experiment [8], in experiment [9] and in [10]. Besides, the AC50 in experiment [7] is 15.6 µM (active).
`COc1cc(OC)nc(NC(=O)NS(=O)(=O)c2cc(NC=O)ccc2C(=O)N(C)C)n1`: the compound was classed as inactive in experiment [1], in experiment [2], in experiment [3], in [4], in [5] and in experiment [6]. Further, the outcome in experiment [7], in experiment [8], in experiment [9] and in [10] was inactive.
Regarding `[2H]C1([2H])[n+]2ccccc2-c2cccc[n+]2C1([2H])[2H]`, the AC50 in [1] is 90.7 µM (active); in [2] it was 78.7 µM (active). The result in experiment [3], in experiment [4], in experiment [5], in [6], in experiment [7] and in experiment [8] was inactive. Moreover, the compound was called inactive in experiment [9] and in experiment [10].
`ClC1C(Cl)C(Cl)C(Cl)C(Cl)C1Cl` (stereo not drawn): the call in experiment [1], in experiment [2], in experiment [3], in experiment [4], in [5] and in [7] was inactive. Besides, the compound was called inactive in experiment [8], in experiment [9] and in experiment [10]. Moreover, the AC50 in [2] is 100 µM (active) and 69.6 µM (active); in [7] it was 8.89 µM (active).
As to `CCC(C)Nc1c([N+](=O)[O-])cc(C(C)(C)C)cc1[N+](=O)[O-]` (stereo not drawn), the result in [1], in [2], in [3], in experiment [4], in [5] and in experiment [7] was inactive. In addition, the compound was called inactive in experiment [8], in experiment [9] and in [10]. In experiment [6], the concentration at half-maximal activity (AC50) is 5.96 µM (active).
Consider `CNC(=O)Oc1cccc(N=CN(C)C)c1`, for which the compound was called inactive in experiment [1], in [2], in experiment [3], in [4], in experiment [5] and in experiment [7]. Moreover, the outcome in experiment [8] was inactive. In addition, the AC50 was 91.4 µM (active) in [6], 70.8 µM (active) in experiment [9] and 33.6 µM (active) in experiment [10].
Consider `N#CN`, for which the compound was classed as inactive in experiment [1], in experiment [2], in [3], in experiment [4], in experiment [5] and in experiment [6]. Moreover, the compound was called inactive in [7], in [8], in experiment [9] and in [10].
On to `CC1(c2ccc(Oc3ccccc3)cc2)OC(=O)N(Nc2ccccc2)C1=O` (stereo not drawn), for which the compound was classed as inactive in experiment [1], in experiment [2], in [3], in experiment [4], in experiment [5] and in experiment [6]. Besides, the compound was classed as inactive in [7], in [8], in [9] and in [10].
Consider `O=S(=O)(O)C(F)(F)C(F)(F)C(F)(F)C(F)(F)C(F)(F)C(F)(F)C(F)(F)C(F)(F)F`, for which the AC50 in [1] is 128 µM (active) and 48.9 µM (active); in experiment [2], 134 µM (active); in experiment [4], 102 µM (active); in experiment [5], 153 µM (active); in experiment [7], 56.1 µM (active) and 233 µM (active); in experiment [9], 143 µM (active) and 58.9 µM (active) and 223 µM (active). Moreover, in [10], the AC50 was 44.4 µM (active). Also, the outcome in experiment [1], in [2], in experiment [3], in experiment [4], in experiment [5] and in experiment [7] was inactive. Moreover, the outcome in [8], in experiment [9] and in experiment [10] was inactive.
With `Cc1cc(C)nc(NC(=O)NS(=O)(=O)c2ccccc2C(=O)OC2COC2)n1`, the call in experiment [1], in [2], in experiment [3], in [5], in [7] and in experiment [8] was inactive. For the same compound, the result in [9] and in experiment [10] was inactive. Further, the AC50 in experiment [4] is 79 µM (active); in experiment [6] it was 71 µM (active).
For the compound `CCC(C)(C)C(=O)OC1=C(c2ccc(Cl)cc2Cl)C(=O)OC12CCCCC2`, the result in experiment [1], in experiment [2], in experiment [3], in experiment [4], in [5] and in experiment [6] was inactive. The result in experiment [8], in experiment [9] and in [10] was inactive. Further, in experiment [7], the AC50 was 1.69 µM (active).
Consider `CCCN(CCC)c1c([N+](=O)[O-])cc(C(F)(F)F)cc1[N+](=O)[O-]`, for which the call in [1], in experiment [2], in experiment [3], in [4], in [5] and in experiment [6] was inactive. Moreover, the result in experiment [7], in experiment [8], in [9] and in [10] was inactive.

For the origin of these results see PubChem BioAssay (EPA / NIEHS).
